# Inconclusive results are not listed. Activity calls are given as the source filed them. The calls were made as follows, unless noted: active = hit-call score of the fitted dose curve at least 0.9, where 1 is the maximum; inactive = score below 0.9.
# Assays:
# [1] = biological target: Bile acid receptor (Homo sapiens) (UniProt Q96RI1); test: ATG_FXR_TRANS: Attagene TRANS-FACTORIAL HepG2 Assay for Farnesoid X Receptor (FXR) (AID 2282979; active = hit-call score of the fitted dose curve at least 0.9, where 1 is the maximum;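 also: hits raise reporter mRNA above DMSO so AC50 marks FXR activation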); settings: HepG2 Attagene TRANS FXR-GAL4 reporter transcription
# How it was run: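 Reporter transcripts from transfected HepG2 cells were measured 24 h after dosing, using RT-PCR with capillary electrophoresis of 6-FAM-labelled fragments. The read-out reflects activity of exogenous FXR-Gal4 chimera on GAL4-UAS units, with induction relative to DMSO.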
# [2] = ATG_M_06_TRANS: Attagene TRANS-FACTORIAL HepG2 Assay for M06 Transcription Factor (Internal Marker) (AID 2282983; active = hit-call score of the fitted dose curve at least 0.9, where 1 is the maximum); settings: HepG2 Attagene TRANS M06 internal marker reporter
# How it was run: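 Cells: HepG2, transient multi-reporter transfection. Exposure: 24 h. Detection: RT-PCR, 6-FAM labelling, HpaI digestion (2 h, 37 °C), capillary electrophoresis. Baseline: DMSO.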
# [3] = biological target: Nuclear receptor subfamily 4 group A member 2 (Homo sapiens) (UniProt P43354); test: ATG_NURR1_TRANS: Attagene TRANS-FACTORIAL HepG2 Assay for human Nuclear Receptor Related Protein 1 (NURR1) (AID 2282985; active = hit-call score of the fitted dose curve at least 0.9, where 1 is the maximum); settings: HepG2 Attagene TRANS reporter, mRNA readout
# How it was run: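 HepG2 / transient MRTU transfection / 24 h compound exposure / RT-PCR + CE fluorescence of reporter mRNA / gain-of-signal vs DMSO.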
# [4] = biological target: Transcriptional activator Myb (Homo sapiens) (UniProt P10242); test: ATG_Myb_CIS: Attagene CIS-FACTORIAL HepG2 Assay for human Myeloblastosis (Myb) Proto-Oncogene Transcription Factor (AID 2282986); settings: HepG2 Attagene CIS-FACTORIAL Myb reporter transcription; actives raise or lower the signal
# How it was run: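 Endogenous transcription factor activity at a Myb-responsive cis element is reported in human liver HepG2 cells after 24 h chemical treatment. Reporter mRNA is detected by RT-PCR and capillary electrophoresis fluorescence, with DMSO as baseline.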
# [5] = biological target: Nuclear respiratory factor 1 (Homo sapiens) (UniProt Q16656); test: ATG_NRF1_CIS: Attagene CIS-FACTORIAL HepG2 Assay for human Nuclear Respiratory Factor 1 (NRF1) Orphan Gene (AID 2282987); settings: HepG2 NRF1 cis-element reporter, Attagene multiplex; actives raise or lower the signal
# How it was run: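 Human hepatoma HepG2 cells carrying transfected promoter-regulated reporter units were incubated with test chemicals for 24 h. Reporter transcripts were measured by RT-PCR plus capillary electrophoresis, and endpoints derived by bidirectional fitting with DMSO as baseline.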
# [6] = ATG_NFI_CIS: Attagene CIS-FACTORIAL HepG2 Assay for human Nuclear Factor I (NFI) (AID 2282989); settings: HepG2 cis-regulatory reporter, NFI response element transcription; actives raise or lower the signal
# How it was run: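 Endogenous TF activity in HepG2 cells transiently transfected with cis-element-driven multiplexed reporter units, read 24 h after dosing. Reporter mRNA quantified by RT-PCR, 6-FAM labelling, HpaI digestion and capillary electrophoresis; bidirectional fit versus DMSO.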
# [7] = biological target: Myc proto-oncogene protein (Homo sapiens) (UniProt P01106); test: ATG_Myc_CIS: Attagene CIS-FACTORIAL HepG2 Assay for human Myelocytomatosis (Myc) Proto-Oncogene Transcription Factor (AID 2282990); settings: HepG2, Attagene cis-reporter transcription factor activity; actives raise or lower the signal
# How it was run: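 Fluorescence intensity of reporter-specific cDNA fragments, separated by capillary electrophoresis, gives the signal. Transfected HepG2 cells carrying cis-promoter reporter constructs are incubated with compound for 24 h; DMSO serves as baseline.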
# [8] = ATG_NF_kB_CIS: Attagene CIS-FACTORIAL HepG2 Assay for human Nuclear Factor Kappa B (NF-kB) (AID 2282991); settings: HepG2 Attagene cis-factorial NF-kB reporter mRNA; actives raise or lower the signal
# How it was run: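 Multiplexed cis-reporter assay in transiently transfected HepG2. 24 h treatment; RNA isolated, RT-PCR, labelled fragments resolved by CE. DMSO baseline.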
# [9] = ATG_NRF2_ARE_CIS: Attagene CIS-FACTORIAL HepG2 Assay for human Nuclear Factor Erythroid 2 Related Factor 2 (NFR2) response to Antioxidant Response Elements (ARE) (AID 2282992); settings: HepG2 Attagene ARE/NRF2 reporter, transcription factor activity; actives raise or lower the signal;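 as to AC50: reporter mRNA level measured by RT-PCR and capillary electrophoresis fluorescence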
# How it was run: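 Transient MRTU transfection of HepG2; 24 h compound exposure; TriZol RNA, RT with oligo(dT), PCR, 6-FAM primer extension, HpaI cut, CE. Bidirectional fit vs DMSO.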
# [10] = ATG_Oct_MLP_CIS: Attagene CIS-FACTORIAL HepG2 Assay for human Octamer-Binding Transcription Factor (Oct) (AID 2282993); settings: HepG2 Attagene cis-factorial Oct reporter, mRNA; actives raise or lower the signal
# How it was run: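 HepG2 cells transiently transfected with cis-element-driven reporter transcription units (endogenous TF activity); 24 h compound exposure. Reporter mRNA quantified by RT-PCR, 6-FAM labelling, HpaI digestion and capillary electrophoresis; bidirectional fit versus DMSO baseline.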
# [11] = biological target: Cellular tumor antigen p53 (Homo sapiens) (UniProt P04637); test: ATG_p53_CIS: Attagene CIS-FACTORIAL HepG2 Assay for human p53 Transcription Factor (AID 2282994); settings: HepG2 p53 cis-element reporter, Attagene mRNA; actives raise or lower the signal
# How it was run: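 HepG2, transient MRTU transfection (cis promoter elements, endogenous TFs); 24 h dosing; RNA isolation, RT-PCR, 6-FAM primer extension, HpaI digest, CE fluorescence; bidirectional fit vs DMSO.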
# [12] = biological target: Oxysterols receptor LXR-alpha (Homo sapiens) (UniProt Q13133); test: ATG_LXRa_TRANS: Attagene TRANS-FACTORIAL HepG2 Assay for human Liver X Receptor alpha (LXRa) (AID 2282980; active = hit-call score of the fitted dose curve at least 0.9, where 1 is the maximum); settings: HepG2 Attagene TRANS reporter, LXRa transactivation
# How it was run: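 Chemical-induced reporter mRNA measured by RT-PCR with fluorescent labelling and capillary electrophoresis after 24 h dosing of transiently transfected HepG2 cells expressing exogenous NR-Gal4 chimeras; increases scored against DMSO baseline.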
# [13] = biological target: Oxysterols receptor LXR-beta (Homo sapiens) (UniProt P55055); test: ATG_LXRb_TRANS: Attagene TRANS-FACTORIAL HepG2 Assay for human Liver X Receptor beta (LXRb) (AID 2282981; active = hit-call score of the fitted dose curve at least 0.9, where 1 is the maximum); settings: HepG2 Attagene TRANS GAL4-LXRb reporter, mRNA
# How it was run: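 Gain-of-signal mRNA reporter endpoint, DMSO as negative control. Transiently transfected HepG2 cells carrying the NR-Gal4 chimera and GAL4-UAS reporter units were treated 24 h; transcripts quantified by RT-PCR and capillary electrophoresis fluorescence.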
# [14] = biological target: Hepatocyte nuclear factor 4-alpha (Homo sapiens) (UniProt P41235); test: ATG_HNF4a_TRANS: Attagene TRANS-FACTORIAL HepG2 Assay for human Hepatocyte Nuclear Factor 4 alpha (HNF4a) (AID 2282982; active = hit-call score of the fitted dose curve at least 0.9, where 1 is the maximum); settings: HepG2 HNF4a transactivation reporter, mRNA readout
# How it was run: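 Gain-of-signal mRNA induction, relative to DMSO vehicle, was read after 24 h compound treatment of HepG2 cells bearing transfected GAL4-UAS reporters. Detection used RT-PCR, 6-FAM primer extension and capillary electrophoresis.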
# [15] = ATG_M_32_TRANS: Attagene TRANS-FACTORIAL HepG2 Assay for M32 Transcription Factor (Internal Marker) (AID 2282984; active = hit-call score of the fitted dose curve at least 0.9, where 1 is the maximum;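 also: transcript level of a background control reporter unit measured by RT-PCR and capillary electrophoresis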); settings: HepG2 Attagene TRANS M32 internal marker reporter
# How it was run: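 Capillary electrophoresis of 6-FAM-labelled reporter fragments gives the signal; data fitted for gain over DMSO negative control. Source: HepG2 cells bearing transient multiple reporter transcription units, 24 h exposure.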
# [16] = BSK_3C_TissueFactor: BioMAP Diversity Plus: 3C Assay for Tissue Factor Biomarker Activity (AID 2282997); settings: BioMAP 3C HUVEC, tissue factor biomarker readout; actives raise or lower the signal
# How it was run: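 Dosing of human umbilical vein endothelial cells preceded a 24 h incubation. Tissue Factor was then read by ELISA, with increases and decreases both scored relative to DMSO controls.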
# [17] = BSK_3C_uPAR: BioMAP Diversity Plus: 3C Assay for Urokinase-type plasminogen activator receptor (uPAR) Biomarker Activity (AID 2282998); settings: BioMAP 3C HUVEC, uPAR biomarker ELISA; actives raise or lower the signal
# How it was run: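 Primary human umbilical vein endothelial cells, 3C system; surface uPAR measured by ELISA 24 h after dosing. Cytotoxicity via SRB total protein in parallel cultures; bidirectional fit against DMSO.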
# [18] = BSK_3C_VCAM1: BioMAP Diversity Plus: 3C Assay for Vascular cell adhesion molecule 1 (VCAM1) Biomarker Activity (AID 2282999); settings: BioMAP 3C HUVEC, VCAM1 ELISA, cytokine-stimulated; actives raise or lower the signal
# How it was run: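 Human umbilical vein endothelial cells (3C system), biomarker read by ELISA 24 h after dosing; bidirectional fit against DMSO baseline. Cytotoxicity tracked by SRB total-protein staining in parallel cultures at biomarker time.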
# Sequence of Oxysterols receptor LXR-beta (Homo sapiens) (P55055 whole entry, looked up, the tested form may be a part): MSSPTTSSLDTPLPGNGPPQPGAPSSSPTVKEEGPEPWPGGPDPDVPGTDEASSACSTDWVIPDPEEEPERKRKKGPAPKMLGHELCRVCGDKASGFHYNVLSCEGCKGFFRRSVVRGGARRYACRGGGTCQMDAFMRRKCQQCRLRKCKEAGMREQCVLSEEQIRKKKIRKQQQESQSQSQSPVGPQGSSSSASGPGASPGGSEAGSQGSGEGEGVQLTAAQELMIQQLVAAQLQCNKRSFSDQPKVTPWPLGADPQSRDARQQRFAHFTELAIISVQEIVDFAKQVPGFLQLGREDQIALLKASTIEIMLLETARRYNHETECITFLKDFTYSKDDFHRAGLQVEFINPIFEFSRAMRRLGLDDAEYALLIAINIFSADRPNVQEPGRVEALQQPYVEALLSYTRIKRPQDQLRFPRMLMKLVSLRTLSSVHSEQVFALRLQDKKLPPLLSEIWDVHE
# Sequence of Cellular tumor antigen p53 (Homo sapiens) (P04637 whole entry, looked up): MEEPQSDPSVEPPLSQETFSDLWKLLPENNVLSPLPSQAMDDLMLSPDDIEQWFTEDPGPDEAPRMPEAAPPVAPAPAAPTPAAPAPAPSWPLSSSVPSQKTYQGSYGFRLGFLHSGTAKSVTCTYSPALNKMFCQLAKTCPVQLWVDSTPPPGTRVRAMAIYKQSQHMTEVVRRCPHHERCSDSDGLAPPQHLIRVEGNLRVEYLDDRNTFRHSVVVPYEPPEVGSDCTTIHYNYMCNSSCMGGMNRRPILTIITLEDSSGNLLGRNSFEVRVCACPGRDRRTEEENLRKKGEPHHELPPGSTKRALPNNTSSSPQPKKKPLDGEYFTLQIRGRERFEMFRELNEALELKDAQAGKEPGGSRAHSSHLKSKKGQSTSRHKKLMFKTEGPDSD
# Sequence of Transcriptional activator Myb (Homo sapiens) (P10242 whole entry, looked up): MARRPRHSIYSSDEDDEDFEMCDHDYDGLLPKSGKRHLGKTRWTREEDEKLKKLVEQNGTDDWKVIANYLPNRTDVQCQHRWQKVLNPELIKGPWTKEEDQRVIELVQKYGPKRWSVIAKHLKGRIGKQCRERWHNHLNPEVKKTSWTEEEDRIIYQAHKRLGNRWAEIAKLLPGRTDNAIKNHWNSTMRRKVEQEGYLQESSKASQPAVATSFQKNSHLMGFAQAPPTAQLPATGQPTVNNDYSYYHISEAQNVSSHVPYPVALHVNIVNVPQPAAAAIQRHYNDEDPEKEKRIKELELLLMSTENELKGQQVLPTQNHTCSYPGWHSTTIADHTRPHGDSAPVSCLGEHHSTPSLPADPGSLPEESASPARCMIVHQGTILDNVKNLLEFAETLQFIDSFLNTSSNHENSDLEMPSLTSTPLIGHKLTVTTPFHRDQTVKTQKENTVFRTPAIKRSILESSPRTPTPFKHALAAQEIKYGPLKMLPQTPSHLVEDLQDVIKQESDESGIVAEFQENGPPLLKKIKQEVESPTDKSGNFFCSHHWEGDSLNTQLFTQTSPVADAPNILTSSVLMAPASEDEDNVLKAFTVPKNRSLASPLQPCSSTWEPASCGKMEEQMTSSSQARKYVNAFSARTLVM
# Sequence of Nuclear respiratory factor 1 (Homo sapiens) (Q16656 whole entry, looked up): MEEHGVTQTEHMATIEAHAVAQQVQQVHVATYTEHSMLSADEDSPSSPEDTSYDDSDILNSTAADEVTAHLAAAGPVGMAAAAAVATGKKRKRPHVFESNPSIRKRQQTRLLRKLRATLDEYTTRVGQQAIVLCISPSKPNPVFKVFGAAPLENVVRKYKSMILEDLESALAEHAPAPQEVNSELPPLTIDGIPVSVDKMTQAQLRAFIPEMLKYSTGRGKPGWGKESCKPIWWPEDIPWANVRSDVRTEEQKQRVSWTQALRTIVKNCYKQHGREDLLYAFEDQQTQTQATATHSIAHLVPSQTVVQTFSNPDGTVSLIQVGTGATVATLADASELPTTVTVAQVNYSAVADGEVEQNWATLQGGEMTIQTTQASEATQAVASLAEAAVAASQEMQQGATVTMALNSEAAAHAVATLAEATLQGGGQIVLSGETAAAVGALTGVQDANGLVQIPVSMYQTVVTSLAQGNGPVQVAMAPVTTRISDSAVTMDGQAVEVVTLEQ
# Sequence of Myc proto-oncogene protein (Homo sapiens) (P01106 whole entry, looked up, the tested form may be a part): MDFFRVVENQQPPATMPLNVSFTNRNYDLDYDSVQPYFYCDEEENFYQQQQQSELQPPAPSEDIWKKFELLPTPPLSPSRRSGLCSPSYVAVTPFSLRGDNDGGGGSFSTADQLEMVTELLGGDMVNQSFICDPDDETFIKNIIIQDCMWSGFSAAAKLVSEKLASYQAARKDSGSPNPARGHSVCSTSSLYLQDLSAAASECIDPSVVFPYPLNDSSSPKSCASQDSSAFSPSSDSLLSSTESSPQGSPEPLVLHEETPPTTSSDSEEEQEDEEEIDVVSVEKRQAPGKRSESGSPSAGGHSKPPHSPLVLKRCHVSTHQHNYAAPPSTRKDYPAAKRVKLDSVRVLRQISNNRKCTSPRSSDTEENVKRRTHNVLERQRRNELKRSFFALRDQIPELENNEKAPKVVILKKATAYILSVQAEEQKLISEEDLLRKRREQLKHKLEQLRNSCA
# Sequence of Hepatocyte nuclear factor 4-alpha (Homo sapiens) (P41235 whole entry, looked up, the tested form may be a part): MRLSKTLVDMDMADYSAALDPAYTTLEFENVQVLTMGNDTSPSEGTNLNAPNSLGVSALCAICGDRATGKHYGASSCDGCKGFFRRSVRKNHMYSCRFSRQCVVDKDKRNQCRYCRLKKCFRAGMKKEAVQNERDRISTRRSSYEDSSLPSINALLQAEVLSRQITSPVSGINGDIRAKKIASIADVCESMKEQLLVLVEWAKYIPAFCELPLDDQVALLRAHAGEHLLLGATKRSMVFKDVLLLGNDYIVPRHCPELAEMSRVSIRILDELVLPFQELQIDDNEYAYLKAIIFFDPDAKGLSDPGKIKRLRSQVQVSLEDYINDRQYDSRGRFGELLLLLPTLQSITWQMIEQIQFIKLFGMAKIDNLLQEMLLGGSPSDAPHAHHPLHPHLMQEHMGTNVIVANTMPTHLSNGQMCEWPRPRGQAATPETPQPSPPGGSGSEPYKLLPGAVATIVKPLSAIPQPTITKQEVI
# Sequence of Oxysterols receptor LXR-alpha (Homo sapiens) (Q13133 whole entry, looked up, the tested form may be a part): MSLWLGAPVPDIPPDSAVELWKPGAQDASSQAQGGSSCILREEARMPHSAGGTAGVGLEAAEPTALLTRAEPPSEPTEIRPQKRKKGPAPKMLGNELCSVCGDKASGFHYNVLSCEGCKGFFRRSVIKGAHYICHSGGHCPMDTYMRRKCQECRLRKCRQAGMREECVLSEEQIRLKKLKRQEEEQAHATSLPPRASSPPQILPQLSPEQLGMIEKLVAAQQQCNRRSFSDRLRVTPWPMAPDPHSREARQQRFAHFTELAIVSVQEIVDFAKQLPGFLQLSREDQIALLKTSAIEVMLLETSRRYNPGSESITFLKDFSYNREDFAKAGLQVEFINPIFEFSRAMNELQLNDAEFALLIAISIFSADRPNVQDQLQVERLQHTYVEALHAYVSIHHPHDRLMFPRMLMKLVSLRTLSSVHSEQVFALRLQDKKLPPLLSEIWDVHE
# Sequence of Nuclear receptor subfamily 4 group A member 2 (Homo sapiens) (P43354 whole entry, looked up): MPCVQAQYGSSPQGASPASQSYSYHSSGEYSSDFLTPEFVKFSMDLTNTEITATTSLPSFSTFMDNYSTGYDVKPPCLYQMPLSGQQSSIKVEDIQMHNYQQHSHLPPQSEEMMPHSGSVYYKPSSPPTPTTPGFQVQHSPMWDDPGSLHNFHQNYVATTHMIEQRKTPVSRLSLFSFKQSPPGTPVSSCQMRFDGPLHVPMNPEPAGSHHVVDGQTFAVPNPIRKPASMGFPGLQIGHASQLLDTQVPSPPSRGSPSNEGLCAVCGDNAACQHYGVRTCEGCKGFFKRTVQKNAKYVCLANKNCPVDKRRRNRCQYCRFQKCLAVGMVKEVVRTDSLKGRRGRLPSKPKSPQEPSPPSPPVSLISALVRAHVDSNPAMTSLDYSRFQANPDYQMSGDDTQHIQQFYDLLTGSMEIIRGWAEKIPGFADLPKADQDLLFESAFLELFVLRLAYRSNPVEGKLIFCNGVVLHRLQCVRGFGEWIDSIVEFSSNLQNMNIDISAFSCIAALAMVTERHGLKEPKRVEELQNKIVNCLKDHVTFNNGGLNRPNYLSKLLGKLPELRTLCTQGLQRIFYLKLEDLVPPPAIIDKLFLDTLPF
# Sequence of Bile acid receptor (Homo sapiens) (Q96RI1 whole entry, looked up, the tested form may be a part): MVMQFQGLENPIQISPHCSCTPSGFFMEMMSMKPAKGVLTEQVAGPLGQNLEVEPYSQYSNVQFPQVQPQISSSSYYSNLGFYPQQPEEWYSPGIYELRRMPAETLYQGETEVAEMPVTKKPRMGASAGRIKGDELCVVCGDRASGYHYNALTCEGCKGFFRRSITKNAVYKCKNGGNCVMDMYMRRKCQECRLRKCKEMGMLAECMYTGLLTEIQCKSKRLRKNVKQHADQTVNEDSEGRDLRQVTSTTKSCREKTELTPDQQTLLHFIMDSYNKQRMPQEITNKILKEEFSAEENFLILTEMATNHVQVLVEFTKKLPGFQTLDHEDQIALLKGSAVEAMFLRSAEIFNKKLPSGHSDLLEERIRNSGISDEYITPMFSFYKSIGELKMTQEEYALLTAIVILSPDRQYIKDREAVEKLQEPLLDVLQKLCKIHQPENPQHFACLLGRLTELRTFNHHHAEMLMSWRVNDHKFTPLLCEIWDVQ
smiles,measurement,setting,value
CC(C)=NNC(N)=S,outcome,[1],inactive
same,outcome,[2],inactive
same,outcome,[3],inactive
same,outcome,[4],inactive
same,outcome,[5],inactive
same,outcome,[6],inactive
same,outcome,[7],inactive
same,outcome,[8],inactive
same,outcome,[9],inactive
same,outcome,[10],inactive
same,outcome,[11],inactive
CCC[Si](OC)(OC)OC,outcome,[12],inactive
same,outcome,[13],inactive
same,outcome,[14],inactive
same,outcome,[15],inactive
same,outcome,[3],inactive
same,outcome,[4],inactive
same,outcome,[6],inactive
same,outcome,[7],inactive
same,outcome,[8],inactive
same,outcome,[9],inactive
same,outcome,[10],inactive
same,outcome,[11],inactive
CCOC(=O)c1ccc(C)cc1,outcome,[12],inactive
same,outcome,[13],inactive
same,outcome,[14],inactive
same,outcome,[2],inactive
same,outcome,[3],inactive
same,outcome,[4],inactive
same,outcome,[6],inactive
same,outcome,[8],inactive
same,outcome,[9],inactive
same,outcome,[10],inactive
same,outcome,[11],inactive
CCCCCCCO,outcome,[12],inactive
same,outcome,[2],inactive
same,outcome,[15],inactive
same,outcome,[3],inactive
same,outcome,[4],inactive
same,outcome,[5],inactive
same,outcome,[6],inactive
same,outcome,[7],inactive
same,outcome,[8],inactive
same,outcome,[9],inactive
same,outcome,[10],inactive
same,outcome,[16],inactive
same,outcome,[17],inactive
same,outcome,[18],inactive
Cc1ccc2c(c1)CCCN2,outcome,[12],inactive
same,outcome,[14],inactive
same,outcome,[2],inactive
same,outcome,[15],inactive
same,outcome,[3],inactive
same,outcome,[4],inactive
same,outcome,[5],inactive
same,outcome,[6],inactive
same,outcome,[7],inactive
same,outcome,[8],inactive
same,outcome,[9],inactive
same,outcome,[10],inactive
CC1=CC=C(C(C)C)CC1,outcome,[12],inactive
same,outcome,[14],inactive
same,outcome,[2],inactive
same,outcome,[4],inactive
same,outcome,[5],inactive
same,outcome,[6],inactive
same,outcome,[7],inactive
same,AC50,[9],152 µM (active)
same,outcome,[10],inactive
same,outcome,[11],inactive
same,outcome,[16],inactive
same,outcome,[17],inactive
same,outcome,[18],inactive
CCCCCCCCCCCCCCCCCCOS(=O)(=O)O,outcome,[12],inactive
same,outcome,[13],inactive
same,outcome,[14],inactive
same,outcome,[15],inactive
same,AC50,[3],179 µM (active)
same,outcome,[4],inactive
same,AC50,[5],49.5 µM (active)
same,AC50,[6],33.4 µM (active)
same,outcome,[7],inactive
same,AC50,[8],58.1 µM (active)
same,AC50,[9],13.7 µM (active)
same,outcome,[10],inactive
same,AC50,[11],18.4 µM (active)
CC(C)c1ccc(O)c(C(C)C)c1,outcome,[12],inactive
same,outcome,[2],inactive
same,outcome,[15],inactive
same,outcome,[3],inactive
same,outcome,[4],inactive
same,outcome,[6],inactive
same,outcome,[7],inactive
same,outcome,[8],inactive
same,AC50,[9],24.6 µM (active)
same,outcome,[10],inactive
same,outcome,[11],inactive
CC(C)CCOCc1ccccc1,outcome,[12],inactive
same,outcome,[13],inactive
same,outcome,[2],inactive
same,outcome,[15],inactive
same,outcome,[3],inactive
same,outcome,[4],inactive
same,outcome,[5],inactive
same,outcome,[6],inactive
same,outcome,[7],inactive
same,outcome,[8],inactive
same,outcome,[9],inactive
same,outcome,[10],inactive
Nc1ccnc(=O)[nH]1,outcome,[13],inactive
same,outcome,[2],inactive
same,outcome,[15],inactive
same,outcome,[3],inactive
same,outcome,[4],inactive
same,outcome,[5],inactive
same,outcome,[6],inactive
same,outcome,[7],inactive
same,outcome,[8],inactive
same,outcome,[9],inactive
same,outcome,[10],inactive
same,outcome,[11],inactive
O=C1CCCCCCCCCCCN1,outcome,[2],inactive
same,outcome,[4],inactive
same,outcome,[5],inactive
same,outcome,[6],inactive
same,outcome,[7],inactive
same,outcome,[8],inactive
same,outcome,[9],inactive
same,outcome,[10],inactive
same,outcome,[11],inactive
same,outcome,[16],inactive
same,outcome,[17],inactive
same,outcome,[18],inactive
CC(CC(C)C)=NO,outcome,[2],inactive
same,outcome,[4],inactive
same,outcome,[5],inactive
same,outcome,[6],inactive
same,outcome,[7],inactive
same,outcome,[8],inactive
same,outcome,[9],inactive
same,outcome,[10],inactive
same,outcome,[11],inactive
Oc1c(Cl)cc(Cl)c(Cl)c1Cl,outcome,[13],inactive
same,outcome,[14],inactive
same,outcome,[2],inactive
same,outcome,[4],inactive
same,outcome,[6],inactive
same,outcome,[7],inactive
same,outcome,[8],inactive
same,AC50,[9],27.1 µM (active)
same,AC50,[10],100 µM (active)
same,outcome,[11],inactive
same,AC50,[16],23.8 µM (active)
same,AC50,[17],20 µM (active)
same,AC50,[18],20 µM (active)
